Data: ChEMBL document CHEMBL1961873, “Compounds: GSK PKIS; Assays: Nanosyn kinase panel” (2012)

The molecules below were run against Insulin receptor (Homo sapiens) (UniProt P06213). Settings: at 0.1 µM.
Insulin receptor (Homo sapiens), sequence (P06213 28-758 limits assumed): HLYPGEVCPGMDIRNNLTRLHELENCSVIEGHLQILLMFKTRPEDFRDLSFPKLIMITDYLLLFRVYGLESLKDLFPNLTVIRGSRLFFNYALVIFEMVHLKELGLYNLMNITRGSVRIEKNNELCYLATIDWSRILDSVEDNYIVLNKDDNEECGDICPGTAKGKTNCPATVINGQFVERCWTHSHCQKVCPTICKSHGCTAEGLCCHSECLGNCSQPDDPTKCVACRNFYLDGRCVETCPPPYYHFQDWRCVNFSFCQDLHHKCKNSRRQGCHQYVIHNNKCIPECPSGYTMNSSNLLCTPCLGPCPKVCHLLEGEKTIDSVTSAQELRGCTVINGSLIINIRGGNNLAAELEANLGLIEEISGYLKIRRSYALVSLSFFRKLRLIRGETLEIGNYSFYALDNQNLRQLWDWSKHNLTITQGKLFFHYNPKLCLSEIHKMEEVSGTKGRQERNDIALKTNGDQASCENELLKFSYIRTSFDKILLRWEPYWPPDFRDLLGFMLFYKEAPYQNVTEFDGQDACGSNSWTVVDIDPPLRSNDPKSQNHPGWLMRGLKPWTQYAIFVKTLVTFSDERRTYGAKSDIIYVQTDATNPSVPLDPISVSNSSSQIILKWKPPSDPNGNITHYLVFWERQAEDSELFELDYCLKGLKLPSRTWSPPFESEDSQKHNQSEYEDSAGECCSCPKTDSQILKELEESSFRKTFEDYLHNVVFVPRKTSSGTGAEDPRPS
Insulin receptor (Homo sapiens), sequence (P06213 763-1382 limits assumed): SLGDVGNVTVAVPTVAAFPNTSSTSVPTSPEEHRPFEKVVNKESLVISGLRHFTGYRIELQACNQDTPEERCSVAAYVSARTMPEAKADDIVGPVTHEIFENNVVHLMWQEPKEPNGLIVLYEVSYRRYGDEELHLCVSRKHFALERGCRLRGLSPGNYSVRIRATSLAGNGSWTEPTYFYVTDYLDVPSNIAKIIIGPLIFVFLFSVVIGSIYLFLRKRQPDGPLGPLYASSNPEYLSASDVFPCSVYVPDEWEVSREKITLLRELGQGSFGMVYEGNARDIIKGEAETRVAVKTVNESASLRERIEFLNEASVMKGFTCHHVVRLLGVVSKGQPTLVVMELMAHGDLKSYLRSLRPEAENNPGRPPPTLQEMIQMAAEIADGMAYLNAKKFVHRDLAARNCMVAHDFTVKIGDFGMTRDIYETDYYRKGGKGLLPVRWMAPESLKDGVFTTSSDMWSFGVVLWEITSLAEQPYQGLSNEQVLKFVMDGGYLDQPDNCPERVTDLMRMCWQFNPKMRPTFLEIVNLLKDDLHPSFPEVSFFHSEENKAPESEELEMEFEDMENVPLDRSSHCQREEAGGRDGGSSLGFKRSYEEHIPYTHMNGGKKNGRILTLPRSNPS
Work on `COc1ccc(CNC(=O)c2ccc(-c3cc(-c4nnc(C)o4)ccc3C)cc2)cc1` yielded an inhibition of 0.9%.
Work on `Fc1ccc(-c2cc(-c3c[nH]nc3-c3ccccn3)ccn2)cc1` yielded an inhibition of 6.47%.
For `CS(=O)(=O)CCNCc1ccc(-c2ccc3ncnc(Nc4ccc(OCc5ccccc5)c(C(F)(F)F)c4)c3c2)o1`, the inhibition was 0.37%.
`COc1ccc2c(-c3ccnc(Nc4cccc(OC(F)(F)F)c4)n3)cnn2n1` was tested, and the inhibition was 4.34%.
`c1ccc(-c2nc3n(c2-c2ccc4c(c2)OCO4)CCC3)nc1` gave an inhibition of 4.57%.
In the case of `COc1ccc(-c2cc(-c3c[nH]nc3-c3ccccn3)ccn2)cc1`, the inhibition is reported as 4.5%.
Work on `COc1ccc(-c2cc3c(N)ncnc3o2)cc1` yielded an inhibition of -0.41%.
In the case of `FC(F)(F)c1cccc(-c2nn3ncccc3c2-c2ccnc(Nc3ccc4c(c3)OCCO4)n2)c1`, the inhibition is reported as -1.37%.
For `N#Cc1c(NC(=O)CN2CCOCC2)sc2c1CCCC2`, the inhibition was 13.2%.
Work on `COC(=O)Nc1nc2ccc(Oc3ccc(NC(=O)Nc4cccc(Cl)c4)cc3)cc2[nH]1` yielded an inhibition of -1.15%.
In the case of `CN1CCC(n2cnc(-c3ccc(F)cc3)c2-c2ccnc(Nc3ccccc3)n2)CC1`, the inhibition is reported as 1.5%.
Work on `Clc1ccc(-c2nn3ncccc3c2-c2ccnc(Nc3ccccc3)n2)cc1` yielded an inhibition of 2.64%.
For `COc1ccc(-c2nn3ncccc3c2-c2ccnc(Nc3ccc4c(c3)OCCO4)n2)cc1`, the inhibition was 1.21%.
`Nc1nc(-c2ccc(F)cc2)c(-c2ccc3ncccc3n2)s1` showed an inhibition of 6.61%.
`COc1ccc2[nH]c3c4[nH]c5ccc(OC)cc5c4c4c(c3c2c1)C(=O)NC4=O` was tested, and the inhibition was 6.91%.
`Cc1ccc(O)cc1Nc1ccnc2cc(-c3ccccn3)ccc12` was tested, and the inhibition was 5.4%.
With `NS(=O)(=O)c1ccc(N/N=C2\C(=O)Nc3ccc4ncccc4c32)cc1` the inhibition was 5.75%.
For `CCN1CCC(CC(=O)Nc2n[nH]c3nnc(-c4cccc(F)c4F)cc23)CC1`, the inhibition was 1.72%.
For `COc1cccc(-c2c[nH]c3c(N/N=C/c4ccncc4)ncnc23)c1`, the inhibition was 1.17%.
`NC(=O)c1sc(-n2cnc3ccc(C(F)(F)F)cc32)cc1OCc1ccccc1Br` was tested, and the inhibition was 4.46%.
With `CC(C)COC(=O)c1ccc2c(c1)/C(=C/Nc1ccc(S(N)(=O)=O)cc1)C(=O)N2` the inhibition was 2.06%.
For `CCn1c(-c2nonc2N)nc2cnc(Oc3cccc(NC(=O)c4ccc(N(C)C)cc4)c3)cc21`, the inhibition was 2.97%.
Molecule `Fc1cccc(COc2ccc(Nc3ncnc4sc(-c5ccco5)cc34)cc2Cl)c1` has an inhibition of 1.94%.
`CC(=O)NCc1cccc(C#Cc2cncnc2Nc2ccc(OCc3cccc(F)c3)c(Cl)c2)c1` was tested, and the inhibition was 2.9%.
`CS(=O)(=O)CCNCc1coc(-c2ccc3ncnc(Nc4ccc(OCc5ccccc5)cc4)c3c2)c1` showed an inhibition of 3.09%.
In the case of `Cc1ccc2c(-c3ccnc(Nc4ccccc4)n3)c(-c3ccc(F)cc3)nn2n1`, the inhibition is reported as 1.31%.
Work on `O=S(=O)(CCNCc1ccc(-c2ccc3ncnc(Nc4ccc(OCc5cccc(F)c5)c(Cl)c4)c3c2)o1)c1ccccc1` yielded an inhibition of 3.73%.
With `CCNC(=O)O[C@H]1CN[C@H](C#Cc2cc3ncnc(Nc4ccc(OCc5cccc(F)c5)c(Cl)c4)c3s2)C1` the inhibition was 0.78%.
`c1ccc(COc2ccc(Nc3ncnc4ccc(-c5ccco5)cc34)cc2)cc1` gave an inhibition of 0.94%.
Work on `COC(=O)c1sc(-n2cnc3cc(OC)c(OC)cc32)cc1OCc1ccccc1C(F)(F)F` yielded an inhibition of 5.09%.
`Cc1cccc2c1NC(=O)/C2=N\Nc1ccc(S(N)(=O)=O)cc1` gave an inhibition of 2.44%.
Work on `CC(=O)Nc1cccc(C#Cc2cncnc2Nc2ccc(OCc3cccc(F)c3)c(Cl)c2)c1` yielded an inhibition of 3.44%.
For `CCn1c(-c2nonc2N)nc2ccccc21`, the inhibition was 2.87%.

What follows are molecules tested against Insulin receptor (Homo sapiens) (UniProt P06213). Settings: at 1 µM.
In the case of `COc1ccc(CNC(=O)c2ccc(-c3cc(-c4nnc(C)o4)ccc3C)cc2)cc1`, the inhibition is reported as 0.55%.
`Fc1ccc(-c2cc(-c3c[nH]nc3-c3ccccn3)ccn2)cc1` gave an inhibition of 5.34%.
Work on `CS(=O)(=O)CCNCc1ccc(-c2ccc3ncnc(Nc4ccc(OCc5ccccc5)c(C(F)(F)F)c4)c3c2)o1` yielded an inhibition of 2.62%.
For `COc1ccc2c(-c3ccnc(Nc4cccc(OC(F)(F)F)c4)n3)cnn2n1`, the inhibition was 8.18%.
`c1ccc(-c2nc3n(c2-c2ccc4c(c2)OCO4)CCC3)nc1` showed an inhibition of 3.26%.
In the case of `COc1ccc(-c2cc(-c3c[nH]nc3-c3ccccn3)ccn2)cc1`, the inhibition is reported as 3.43%.
Molecule `COc1ccc(-c2cc3c(N)ncnc3o2)cc1` has an inhibition of 2.44%.
Molecule `FC(F)(F)c1cccc(-c2nn3ncccc3c2-c2ccnc(Nc3ccc4c(c3)OCCO4)n2)c1` has an inhibition of 3.05%.
Molecule `N#Cc1c(NC(=O)CN2CCOCC2)sc2c1CCCC2` has an inhibition of 8.64%.
Molecule `COC(=O)Nc1nc2ccc(Oc3ccc(NC(=O)Nc4cccc(Cl)c4)cc3)cc2[nH]1` has an inhibition of 0.68%.
`CN1CCC(n2cnc(-c3ccc(F)cc3)c2-c2ccnc(Nc3ccccc3)n2)CC1` was tested, and the inhibition was 0.39%.
Molecule `Clc1ccc(-c2nn3ncccc3c2-c2ccnc(Nc3ccccc3)n2)cc1` has an inhibition of 4.44%.
In the case of `COc1ccc(-c2nn3ncccc3c2-c2ccnc(Nc3ccc4c(c3)OCCO4)n2)cc1`, the inhibition is reported as 24.1%.
Work on `Nc1nc(-c2ccc(F)cc2)c(-c2ccc3ncccc3n2)s1` yielded an inhibition of 43.3%.
For `COc1ccc2[nH]c3c4[nH]c5ccc(OC)cc5c4c4c(c3c2c1)C(=O)NC4=O`, the inhibition was 10.3%.
With `Cc1ccc(O)cc1Nc1ccnc2cc(-c3ccccn3)ccc12` the inhibition was 5.51%.
In the case of `NS(=O)(=O)c1ccc(N/N=C2\C(=O)Nc3ccc4ncccc4c32)cc1`, the inhibition is reported as 27.8%.
`CCN1CCC(CC(=O)Nc2n[nH]c3nnc(-c4cccc(F)c4F)cc23)CC1` was tested, and the inhibition was 4.05%.
Work on `COc1cccc(-c2c[nH]c3c(N/N=C/c4ccncc4)ncnc23)c1` yielded an inhibition of 3.79%.
For `NC(=O)c1sc(-n2cnc3ccc(C(F)(F)F)cc32)cc1OCc1ccccc1Br`, the inhibition was 5.5%.
With `CC(C)COC(=O)c1ccc2c(c1)/C(=C/Nc1ccc(S(N)(=O)=O)cc1)C(=O)N2` the inhibition was 2.17%.
With `CCn1c(-c2nonc2N)nc2cnc(Oc3cccc(NC(=O)c4ccc(N(C)C)cc4)c3)cc21` the inhibition was 3.14%.
Work on `Fc1cccc(COc2ccc(Nc3ncnc4sc(-c5ccco5)cc34)cc2Cl)c1` yielded an inhibition of 2.78%.
With `CC(=O)NCc1cccc(C#Cc2cncnc2Nc2ccc(OCc3cccc(F)c3)c(Cl)c2)c1` the inhibition was 0.68%.
With `CS(=O)(=O)CCNCc1coc(-c2ccc3ncnc(Nc4ccc(OCc5ccccc5)cc4)c3c2)c1` the inhibition was 2.56%.
Molecule `Cc1ccc2c(-c3ccnc(Nc4ccccc4)n3)c(-c3ccc(F)cc3)nn2n1` has an inhibition of 7.57%.
`O=S(=O)(CCNCc1ccc(-c2ccc3ncnc(Nc4ccc(OCc5cccc(F)c5)c(Cl)c4)c3c2)o1)c1ccccc1` gave an inhibition of 6.24%.
With `CCNC(=O)O[C@H]1CN[C@H](C#Cc2cc3ncnc(Nc4ccc(OCc5cccc(F)c5)c(Cl)c4)c3s2)C1` the inhibition was 6.61%.
`c1ccc(COc2ccc(Nc3ncnc4ccc(-c5ccco5)cc34)cc2)cc1` was tested, and the inhibition was 0.94%.
In the case of `COC(=O)c1sc(-n2cnc3cc(OC)c(OC)cc32)cc1OCc1ccccc1C(F)(F)F`, the inhibition is reported as 5.96%.
With `Cc1cccc2c1NC(=O)/C2=N\Nc1ccc(S(N)(=O)=O)cc1` the inhibition was 2.27%.
`CC(=O)Nc1cccc(C#Cc2cncnc2Nc2ccc(OCc3cccc(F)c3)c(Cl)c2)c1` showed an inhibition of 1.06%.
Work on `CCn1c(-c2nonc2N)nc2ccccc21` yielded an inhibition of 1.78%.
